The results in this text go back to PubChem BioAssay.

Test [1] is described as follows: growth inhibition of DIPG glioma cells, dose response, cell-based, SU-DIPG-XIII, MIPE4.0, CellTiter-Glo, qHTS (AID 1347061; cut-off not given, nearly all actives have AC50 up to about 37 µM;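 also: cells exposed to compound for 48 hours before readout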). The settings on record: SU-DIPG-XIII viability, CellTiter-Glo ATP luminescence.
A short description of test [2]: growth inhibition of DIPG glioma cells, dose response, cell-based, JHH-DIPG-1, MIPE4.0, CellTiter-Glo, qHTS (AID 1347062; cut-off not given, nearly all actives have AC50 up to about 27 µM). The settings on record: JHH-DIPG-1 viability, CellTiter-Glo ATP luminescence.
Test [3] is described as follows: viability loss in pontine glioma line – cell-based, SU-DIPG-XXV, MIPE5.0, CellTiter-Glo, qHTS, dose response (AID 1347065; cut-off not given, nearly all actives have AC50 up to about 26 µM;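 also: cells exposed to compound for 48 hours before ATP readout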). The settings on record: CellTiter-Glo ATP luminescence.
A short description of test [4]: SU-DIPG-VI glioma cell viability, MIPE4.0 library, CellTiter-Glo luminescence, qHTS (AID 1347066; cut-off not given, nearly all actives have AC50 up to about 30 µM;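 also: cells exposed to compound for 48 hours before readout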). The settings on record: CellTiter-Glo ATP luminescence.
A short description of test [5]: SU-DIPG-XXV glioma cell viability, MIPE5.0 library, qHTS (AID 1347068; cut-off not given, nearly all actives have IC50 up to about 30 µM).
Test [6] can be described thus: growth inhibition of DIPG glioma cells, dose response, cell-based, SU-DIPG-XIII, MIPE5.0, CellTiter-Glo, qHTS (AID 1347064; cut-off not given, nearly all actives have AC50 up to about 23 µM). Particulars: SU-DIPG-XIII viability, CellTiter-Glo ATP luminescence.
Test [7] is described as follows: JHH-DIPG-1 glioma cell viability, MIPE5.0 library, CellTiter-Glo luminescence, qHTS (AID 1347067; cut-off not given, nearly all actives have AC50 up to about 26 µM;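 also: cells exposed to compound for 48 hours before readout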). The settings on record: JHH-DIPG-1 glioma viability, CellTiter-Glo ATP luminescence.
Test [8] in a line: sensitizers of A549 cells to miR-34 induction, primary screen, imaging, A549 dox-inducible miR-34, nuclei and caspase counts (AID 1347080;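 active = compounds whose cell count with miR-34 switched on is under 0.7 times the count with it off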). The settings on record: A549 miR-34 inducible, Hoechst nuclei count, 48 h.
Test [9] is described as follows: survival rescue of mitochondrial mutant cells in low glucose, primary screen, MELAS cybrids, Rieske KO mouse fibroblasts, CellTiter-Glo (AID 1508586;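 active = mean z-score across replicates of 1.96 or higher in either the MELAS or the Rieske mutant cell line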;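 also: z relative to plate mean and SD of compound and empty wells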).
Test [10] is described as follows: LFS_MB_P medulloblastoma growth inhibition, cell-based, chromothripsis tumors, cisplatin or BGB combos (AID 1671449).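 Also: cells exposed for 96 hours; 0% = vehicle DMSO and 100% = killing by high DMSO.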 Particulars: LFS_MB_P medulloblastoma cells.
Test [11] in a line: HDN33 neuroblastoma growth inhibition, cell-based, chromothripsis tumors, cisplatin or BGB combos (AID 1671450).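 Also: cells exposed to compound for four days; 0% = vehicle DMSO and 100% = cell killing by high DMSO.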 Particulars: HDN33 neuroblastoma cells, stronger effect = higher value.
Test [12] is described as follows: ICB984 medulloblastoma cell growth inhibition, synergistic combos for chromothripsis tumors, cisplatin or BGB combos (AID 1671451; call rule not given here;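 also: cells exposed for 96 hours before readout; 0% = vehicle DMSO and 100% = killing by high DMSO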). The settings on record: ICB984 medulloblastoma cells, drug combinations, stronger effect = higher value.
A short description of test [13]: HTB85 osteosarcoma cell growth inhibition, synergistic combos for chromothripsis tumors, BGB or cisplatin IC20 combos (AID 1671453).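 Also: cells exposed for 96 hours before readout; 0% = vehicle DMSO and 100% = high DMSO killing control.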 The settings on record: HTB85 osteosarcoma cells, drug combinations, stronger effect = higher value.
Test [14] in a line: MDA-MB-436 breast carcinoma cell growth inhibition, synergistic combos for chromothripsis tumors, BGB or cisplatin combos (AID 1671458; call rule not given here;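 also: cells exposed for 96 hours; 0% = vehicle DMSO and 100% = killing by high DMSO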). Particulars: MDA-MB-436 breast carcinoma growth inhibition, drug combinations, stronger effect = higher value.
Test [15] in a line: growth inhibition of BT084 medulloblastoma cells, cell-based, ICGC_MB145, cisplatin and BGB IC40 combos (AID 1671461).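 Also: cells exposed to drugs for 96 hours; 0% = vehicle DMSO and 100% = high DMSO full killing control.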 Particulars: drug combinations, stronger effect = higher value.
Test [16] is described as follows: growth inhibition of RCMB18 medulloblastoma cells, cell-based, cisplatin and BGB IC40 combos (AID 1671462).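 Also: cells exposed to compound for four days.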 Particulars: stronger effect = higher value.
The nature of test [17]: growth inhibition of CRL1545 osteosarcoma cells, cell-based, cisplatin and BGB IC20 combos (AID 1671464).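 Also: cells exposed to compound for 96 hours before readout; 0% = vehicle DMSO and 100% = high DMSO killing control.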 Particulars: stronger effect = higher value.
Where [18] appears, read: measured here: with BGB IC20 combination, at 0.5 µM.
The mark [19] stands for this setting: measured here: with cisplatin IC20 combination, at 0.5 µM.

Each structure is given as a SMILES string. Several values for one entry are separate records, joined by “and”; a condition that tells them apart may be missing. Equal values may be shown once. Results filed as inconclusive are left out. A structure can be active in one record and inactive in another. Activity calls are given as the source filed them. Rule as the data show it, unless noted: active = inhibition above about 80%; inactive = the rest.

Regarding `CCCCCN(CCC12CC3CC(CC(C3)C1)C2)C(=O)NCCCc1ccncc1`, the compound was called inactive in test [1], in test [2] and in test [5]. For the same compound, the concentration at half-maximal activity (AC50) in test [3] and in [4] was 20.9 µM (active) throughout.
On to `C=C1c2cccc(O)c2C(O)=C2C(=O)[C@@]3(O)C(O)=C(C(N)=O)C(=O)[C@@H](N(C)C)[C@@H]3[C@@H](O)[C@H]12`, for which the result in [1], in test [2], in test [6], in [3], in test [4] and in test [5] was inactive.
As for `O=C(NC[C@H]1CN(c2ccc(N3CCOCC3=O)cc2)C(=O)O1)c1ccc(Cl)s1`, the call in test [1], in [2], in test [4], in [7] and in test [5] was inactive.
In the case of `Cc1cc(C(C)Nc2ccccc2)c2nc(N3CCOCC3)cc(=O)n2c1` (configuration not stated), the result in [1], in test [2], in test [4], in test [7] and in test [5] was inactive. Further, the fold change in test [8] (stronger effect = lower value, cell number ratio, induced over uninduced) was 0.85 (inactive); in [8] (measured here: relative caspase fold change +Dox/-Dox), 1.05. Moreover, the cell count in [8] (measured here: total cells with miR-34 induction, stronger effect = lower value) was 5530; in test [8] (measured here: total cells without miR-34 induction), 6510. For the same compound, the z-score is -0.0991 (inactive) in [9] (MELAS cybrid survival, CellTiter-Glo 48 h, stronger effect = higher value) and 1.51 in test [9] (Rieske KO mouse fibroblast survival, CellTiter-Glo 72 h).
With `Cc1c(-c2cccc3c(CCCOc4cccc5ccccc45)c(C(=O)O)n(Cc4cccnc4)c23)c(COc2ccc(N3CCN([S+](=O)([O-])N(C)C)CC3)cc2)nn1C`, the call in [1] and in [2] was inactive. Further, the AC50 in test [4] was 23.5 µM (active).
`Cc1cnc(CNC(=O)c2c(=O)c3ccc(N4CCCN(C)CC4)nc3n3c2sc2ccccc23)cn1`: the compound was called inactive in [1], in [2], in test [6], in test [3], in test [4] and in test [5]. The inhibition was -32.6% (inactive) and -19.8% (inactive) in test [10] (at 0.5 µM, stronger effect = higher value); -4.81% and -24.5% in test [10] (measured here: combination with BGB IC20, at 0.005 µM); -1.91% and -28.2% in test [10] (measured here: combination with BGB IC40, at 0.005 µM); 0.537% and -10.1% in test [10] (measured here: combination with BGB IC40, at 0.05 µM); -27% and -20.6% in test [10] (measured here: combination with cisplatin, at 0.5 µM, stronger effect = higher value); 126% and 65.2% in [10] (measured here: combination with cisplatin, at 5 µM, stronger effect = higher value). In addition, the inhibition in [11] (BGB combo, at 5 µM) is 99.9% and 61.4%; in test [11] (at 0.5 µM), 53.7% (inactive) and 26.5% (inactive); in [11] (cisplatin combo, at 5 µM) it was 99.9% and 78%; in test [11] (setting [18]) it was 51.6% and 27.6%; in [11] (setting [19]), 44.8% and 18.7%; in test [11] (single agent, at 5 µM), 99.9% and 80.2%. The inhibition was 94.7% and -37.9% in [12] (BGB IC20 combo, at 0.005 µM); 92.8% and -33.4% in test [12] (BGB IC40 combo, at 0.005 µM); 102% in [12] (BGB IC40 combo, at 0.05 µM); -35% (inactive) and -18.1% (inactive) in test [12] (at 0.5 µM); 102% in test [12] (cisplatin combo, at 0.05 µM); -48.5% and -27.9% in [12] (cisplatin combo, at 0.5 µM). The inhibition in test [12] (cisplatin combo, at 5 µM) is -21.1% and -37.3%; in test [12] (measured here: 5 uM single agent, at 5 µM), -8.37% and -11.6%; in test [13] (at 0.5 µM) it was 6.45% (inactive) and -21.5% (inactive); in test [13] (measured here: with BGB IC20, at 0.5 µM), 2.27% and -44.5%; in test [13] (measured here: with BGB IC20, at 5 µM), 100% and 39.1%; in [13] (measured here: with cisplatin IC20, at 0.5 µM) it was -0.545% and -23%. In addition, the inhibition in test [13] (measured here: with cisplatin IC20, at 5 µM) was 99.9% and 26.3%; in test [13] (single agent, at 5 µM), 100% and 41.7%; in test [14] (at 0.5 µM), 29.4% (inactive) and 4.69% (inactive); in test [14] (measured here: BGB combination, at 0.5 µM) it was 10.6% and -16.3%; in [14] (measured here: BGB combination, at 5 µM), 103% and -17.9%; in test [14] (measured here: cisplatin combination, at 0.5 µM), 20.7% and -11.9%. Besides, the inhibition in [14] (measured here: cisplatin combination, at 5 µM) is 102% and 14.1%; in test [15] (at 0.5 µM), -18.1% (inactive) and -56.2% (inactive); in test [15] (cisplatin combination, at 0.5 µM), 18.1% and -29.3%; in test [15] (cisplatin combination, at 5 µM), 108% and 82.2%; in [15] (measured here: BGB IC40 combination 0.05 uM, at 0.05 µM) it was 77.5% and -15.1%; in [15] (single agent, at 5 µM), 106% and -74.4%. Also, the inhibition was 85.6% (active) and -19.4% (inactive) in test [16] (at 0.5 µM); 101% and 100% in test [16] (cisplatin combo, at 5 µM); -21.6% and -12.2% in test [16] (measured here: BGB IC40 combination, at 0.05 µM); 95.7% and -7.59% in test [16] (measured here: combination with cisplatin, at 0.5 µM); 101% in test [16] (single agent, at 5 µM); 38.3% (inactive) and -17.2% (inactive) in [17] (at 0.5 µM). Moreover, the inhibition was 36.7% and -12.7% in test [17] (setting [18]); 39% and -19.4% in [17] (setting [19]); 2.42% and -7.19% in test [17] (single agent, at 0.05 µM); 99.9% in test [17] (single agent, at 5 µM).
